Assay [1] is described as follows: ATG_M_06_XSP2: Attagene TRANS-FACTORIAL Multi-Species (XSP2) HepG2 Assay for M06 Transcription Factor (Internal Marker) (AID 2283811).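 Also: hits are increases in signal above the DMSO baseline.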 The gist of the method: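 Cells of the human liver line HepG2 carried transfected reporter transcription units and were treated for 24 h. Induced reporter transcripts were detected by fluorescence after RT-PCR and capillary electrophoresis, with activity fitted in the gain direction against DMSO.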

Assay [2] has as its target Estrogen receptor beta (Homo sapiens) (UniProt Q92731). Description: ATG_hERb_XSP1: Attagene TRANS-FACTORIAL Multi-Species (XSP1) HepG2 Assay for human Estrogen Receptor (ESR2) (AID 2283788). The method, boiled down: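 Multiplexed trans-activation in transfected HepG2: ERβ-Gal4 reporter transcripts after 24 h treatment, detected by RT-PCR plus capillary electrophoresis.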

The nature of assay [3]: ATG_M_06_XSP1: Attagene TRANS-FACTORIAL Multi-Species (XSP1) HepG2 Assay for M06 Transcription Factor (Internal Marker) (AID 2283790). The gist of the method: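 This background-control readout tracks M06 reporter mRNA, measured by RT-PCR and capillary electrophoresis. HepG2 cells transiently carrying the GAL4-UAS reporter panel were dosed for 24 h with 3 nM 6-alpha-fluorotestosterone added for partial AR stimulation; increases were scored relative to DMSO.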

Assay [4] is described as follows: ATG_M_61_XSP1: Attagene TRANS-FACTORIAL Multi-Species (XSP1) HepG2 Assay for M61 Transcription Factor (Internal Marker) (AID 2283797). The gist of the method: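 Background-control readout: reporter transcripts measured by RT-PCR and capillary electrophoresis 24 h after dosing transiently transfected HepG2 multi-reporter cells, with 3 nM 6-alpha-fluorotestosterone present. Fitted in the positive direction relative to DMSO.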

Assay [5] relates to zebrafish Peroxisome Proliferator-activated Receptor gamma (PPARg), gene 557037. Description: ATG_zfPPARg_XSP1: Attagene TRANS-FACTORIAL Multi-Species (XSP1) HepG2 Assay for zebrafish Peroxisome Proliferator-activated Receptor gamma (PPARg) (AID 2283801). The method, boiled down: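 Trans-activation readout of chimeric zebrafish PPARg–GAL4 in transiently transfected human HepG2 cells, 24 h chemical exposure (medium includes 3 nM 6-alpha-fluorotestosterone). Reporter transcripts measured by RT-PCR and capillary electrophoresis, fitted as gain over DMSO.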

The target of assay [6] is Nuclear receptor subfamily 1 group I member 2 (Mus musculus) (UniProt O54915). The assay is described as follows: ATG_mPXR_XSP1: Attagene TRANS-FACTORIAL Multi-Species (XSP1) HepG2 Assay for mouse Pregnane X Receptor (PXR) (AID 2283803). The gist of the method: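 Transiently transfected HepG2 cells expressing a receptor-Gal4 chimera drive a GAL4-UAS reporter; 3 nM 6-alpha-fluorotestosterone included. Reporter mRNA read 24 h post-dose by RT-PCR and capillary electrophoresis; gain of signal relative to DMSO.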
Chain of Nuclear receptor subfamily 1 group I member 2 (Mus musculus) (O54915 whole entry, looked up, the tested form may be a part): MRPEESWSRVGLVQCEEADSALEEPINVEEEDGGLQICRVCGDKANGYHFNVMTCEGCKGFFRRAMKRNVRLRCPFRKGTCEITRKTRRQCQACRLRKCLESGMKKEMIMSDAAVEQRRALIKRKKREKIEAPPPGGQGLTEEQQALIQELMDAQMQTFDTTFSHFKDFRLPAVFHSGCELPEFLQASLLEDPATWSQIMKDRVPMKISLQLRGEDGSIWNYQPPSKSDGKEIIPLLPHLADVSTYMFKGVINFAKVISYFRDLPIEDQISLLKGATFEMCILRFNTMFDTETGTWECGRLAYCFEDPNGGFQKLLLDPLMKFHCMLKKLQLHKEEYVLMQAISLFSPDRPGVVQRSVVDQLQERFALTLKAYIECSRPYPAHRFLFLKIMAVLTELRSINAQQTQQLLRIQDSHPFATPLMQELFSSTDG

In assay [7] the target is human Thyroid hormone Receptor alpha (TRa), THRA (gene 7067) (UniProt P10827). The assay is described as follows: ATG_hTRa_XSP1: Attagene TRANS-FACTORIAL Multi-Species (XSP1) HepG2 Assay for human Thyroid hormone Receptor alpha (TRa) (AID 2283805). The method, boiled down:
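Reporter transcripts from the human TRa-Gal4 TRANS unit quantified by RT-PCR, fluorescent labeling and capillary electrophoresis after 24 hours of chemical exposure in transfected HepG2 cells; medium contains 3 nM 6-alpha-fluorotestosterone. Positive direction fit against DMSO.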

In assay [8] the target is zebrafish Thyroid Hormone Receptor alpha (TRa), thraa (gene 30670) (UniProt Q98867). The assay is described as follows: ATG_zfTRa_XSP1: Attagene TRANS-FACTORIAL Multi-Species (XSP1) HepG2 Assay for zebrafish Thyroid Hormone Receptor alpha (TRa) (AID 2283807). The method, boiled down: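 Reporter transcripts driven by a chimeric zebrafish TRa–Gal4 protein were measured by RT-PCR with fluorescent labelling and capillary electrophoresis. These came from transiently transfected HepG2 cells after 24 h chemical exposure, with 3 nM 6-alpha-fluorotestosterone added; baseline was DMSO.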
Chain of zebrafish Thyroid Hormone Receptor alpha (TRa), thraa (gene 30670) (Q98867 whole entry, looked up, the tested form may be a part): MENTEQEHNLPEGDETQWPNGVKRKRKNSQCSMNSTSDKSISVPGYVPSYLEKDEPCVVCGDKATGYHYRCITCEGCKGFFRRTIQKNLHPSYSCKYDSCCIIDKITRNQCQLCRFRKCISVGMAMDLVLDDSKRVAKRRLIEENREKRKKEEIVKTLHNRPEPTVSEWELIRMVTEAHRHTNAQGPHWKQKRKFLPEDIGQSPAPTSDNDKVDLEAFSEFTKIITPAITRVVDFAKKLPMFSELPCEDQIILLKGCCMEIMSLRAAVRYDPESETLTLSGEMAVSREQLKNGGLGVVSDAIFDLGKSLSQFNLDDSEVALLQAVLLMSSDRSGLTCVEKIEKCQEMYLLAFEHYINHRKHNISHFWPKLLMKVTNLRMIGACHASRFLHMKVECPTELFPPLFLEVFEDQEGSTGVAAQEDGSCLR

Assay [9] deals with human Thyroid hormone Receptor beta (TRb), THRB (gene 7068) (UniProt P10828). Description: ATG_hTRb_XSP1: Attagene TRANS-FACTORIAL Multi-Species (XSP1) HepG2 Assay for human Thyroid hormone Receptor beta (TRb) (AID 2283808). On the procedure: ATG_XSP1_multi-species_TRANS is a cell-based, multiplexed assay created by modifying the existing Attagene TRANS-FACTORIAL system to include a panel of nuclear receptors from some or all the following species: human (Homo sapiens), mouse (Mus musculus), frog (Xenopus laevis), zebrafish (Danio rerio), chicken (Gallus gallus), and turtle (Chrysemys picta). The ECOTOX-FACTORIAL format uses HepG2, a human liver cell line, with measurements taken at 24 hours after chemical dosing in a 24-well plate. Xsp1 included 3 nM 6-alpha-fluorotestosterone to partially stimulate the androgen receptor.ATG_hTRb_XSP1 is one of 29 assay components measured or calculated from the ATG_XSP1_multi-species_TRANS assay. It is designed to make measurements of mRNA induction, a form of inducible reporter, as detected with fluorescence intensity signals by Reverse transcription polymerase chain reaction (RT-PCR) and Capillary electrophoresis technology.The assay endpoint ATG_hTRb_XSP1 was analyzed in the positive analysis fitting direction relative to DMSO as the negative control and baseline of activity. […] Furthermore, this assay endpoint can be referred to as a primary readout, because this assay has produced multiple assay endpoints where this one serves a reporter gene function. […]
Chain of human Thyroid hormone Receptor beta (TRb), THRB (gene 7068) (P10828 whole entry, looked up): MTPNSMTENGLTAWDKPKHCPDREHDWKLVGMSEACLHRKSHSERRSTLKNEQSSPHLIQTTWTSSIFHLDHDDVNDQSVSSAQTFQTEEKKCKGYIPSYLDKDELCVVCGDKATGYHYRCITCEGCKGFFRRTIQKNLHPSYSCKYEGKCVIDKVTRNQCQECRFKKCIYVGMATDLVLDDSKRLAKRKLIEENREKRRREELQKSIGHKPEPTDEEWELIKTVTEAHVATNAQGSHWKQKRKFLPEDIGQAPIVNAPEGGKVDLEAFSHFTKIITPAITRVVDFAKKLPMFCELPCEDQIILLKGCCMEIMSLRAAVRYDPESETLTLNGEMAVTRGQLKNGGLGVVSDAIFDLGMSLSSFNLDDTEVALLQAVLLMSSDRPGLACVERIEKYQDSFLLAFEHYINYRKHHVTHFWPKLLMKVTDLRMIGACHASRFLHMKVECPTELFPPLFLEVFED

Assay [10] is described as follows: ATG_XTT_Cytotoxicity_XSP1: Cytotoxicity Assessment in the Attagene TRANS-FACTORIAL Multi-Species (XSP1) HepG2 Assay (AID 2283810). The method, boiled down: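 XTT viability readout taken at 24 hours post-dosing in HepG2 liver cells co-treated with 3 nM 6-alpha-fluorotestosterone. Signal loss relative to DMSO controls reflects cytotoxicity.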

This passage reports outcome and AC50 results from PubChem BioAssay (EPA / NIEHS).

Records with an inconclusive call do not appear. Calls of active or inactive are those of the source. The calls were made as follows: active = hit-call score of the fitted dose curve at least 0.9, where 1 is the maximum; inconclusive = response in the unintended direction; inactive = score below 0.9.

Chain of human Thyroid hormone Receptor alpha (TRa), THRA (gene 7067) (P10827 whole entry, looked up, the tested form may be a part): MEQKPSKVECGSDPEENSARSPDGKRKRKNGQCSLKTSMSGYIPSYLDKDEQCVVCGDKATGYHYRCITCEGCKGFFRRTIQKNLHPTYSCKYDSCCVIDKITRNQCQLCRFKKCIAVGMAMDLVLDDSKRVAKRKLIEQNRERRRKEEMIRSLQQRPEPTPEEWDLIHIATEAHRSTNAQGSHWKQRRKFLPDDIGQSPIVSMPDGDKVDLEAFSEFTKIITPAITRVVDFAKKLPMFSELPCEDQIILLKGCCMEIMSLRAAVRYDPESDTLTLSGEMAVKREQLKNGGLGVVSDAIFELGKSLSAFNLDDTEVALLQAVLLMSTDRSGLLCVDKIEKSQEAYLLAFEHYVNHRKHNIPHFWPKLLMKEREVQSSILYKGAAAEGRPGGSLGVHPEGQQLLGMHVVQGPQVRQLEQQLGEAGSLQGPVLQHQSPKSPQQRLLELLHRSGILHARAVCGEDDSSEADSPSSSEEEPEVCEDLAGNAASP
Chain of Estrogen receptor beta (Homo sapiens) (Q92731 whole entry, looked up, the tested form may be a part): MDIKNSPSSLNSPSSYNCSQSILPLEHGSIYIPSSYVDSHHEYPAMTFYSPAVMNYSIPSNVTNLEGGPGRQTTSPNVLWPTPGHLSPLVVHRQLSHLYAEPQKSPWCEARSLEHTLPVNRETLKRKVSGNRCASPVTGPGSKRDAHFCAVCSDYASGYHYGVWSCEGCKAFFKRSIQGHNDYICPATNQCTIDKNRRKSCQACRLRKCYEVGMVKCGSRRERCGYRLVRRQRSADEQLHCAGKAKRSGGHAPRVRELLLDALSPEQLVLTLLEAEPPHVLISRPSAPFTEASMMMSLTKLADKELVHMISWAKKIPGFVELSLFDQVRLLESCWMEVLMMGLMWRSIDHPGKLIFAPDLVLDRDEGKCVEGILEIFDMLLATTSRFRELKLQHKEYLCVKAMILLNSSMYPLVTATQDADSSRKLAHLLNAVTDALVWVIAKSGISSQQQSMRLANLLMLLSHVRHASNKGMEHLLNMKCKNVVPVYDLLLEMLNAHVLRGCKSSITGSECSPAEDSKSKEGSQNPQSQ

Regarding `Clc1ccc(C(c2ccccc2Cl)C(Cl)Cl)cc1` (stereo not given), the compound was classed as inactive in [1].
For the compound `CCCCC(CC)COC(=O)c1ccc(O)cc1` (stereo not given), the compound was called inactive in [2], in [3], in assay [4], in assay [5], in assay [6] and in assay [7]. The compound was called inactive in assay [8] and in [9]. In assay [10], the AC50 (as a rule, the concentration giving half of the maximal activity seen) is 63.8 µM (active).
In the case of `OCc1cccc(Oc2ccccc2)c1`, in assay [1], the outcome was inactive.
The same measure, in the same setting: the entry for `Cc1cc(=O)oc2cc(N(C)C)ccc12` is “inactive”.
Regarding `BrCc1cccc(Oc2ccccc2)c1`, in assay [1], the outcome was inactive.
On to `O=c1c(O)c(-c2ccc(O)cc2)oc2cc(O)cc(O)c12`, for which the call in [1] was inactive.
On to `Oc1ccc2cc(SSc3ccc4cc(O)ccc4c3)ccc2c1`, for which the result in [1] was inactive.
